Test results as given in PubChem BioAssay.
The source made the active and inactive calls.

What was measured:
[1] = tested on: Plasmodium falciparum Sir2 (PF13_0152, Sir2A); test: pfSir2 binders on small-molecule microarrays, primary screen, biochemical, small-molecule microarray, 635 nm fluorescence (AID 1098); conditions: small-molecule microarray binding, fluorescence 635 nm; higher = more signal;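 also: score merges spot fluorescence intensity with its signal-to-noise ratio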
[2] = small-molecule microarray binders of probe aDKK1, primary screen, biochemical, biotinylated probe, 635/667 nm fluorescence (AID 1099); conditions: higher = more signal;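 also: score merges 667nm spot fluorescence with signal to noise across triplicate slides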
[3] = small-molecule microarray binders of probe aCHRDL2, primary screen, biochemical, biotinylated probe, 635/667 nm fluorescence (AID 1100); conditions: higher = more signal
[4] = splicing luciferase reporter signal modulators, primary screen, spliceosome inhibition project, cell-based, HEK293, splice +/- reporter (AID 1101); conditions: luminescence, 24 h, higher = more signal, called active from +8 up or from −8 down;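 also: HEK293 cells carrying a splicing-competent luciferase reporter gene; test concentration not given here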
[5] = target: Fibroblast growth factor 10 (Homo sapiens) (UniProt O15520); test: FGF10 binders on small-molecule microarrays, primary screen, biochemical, small-molecule microarray, 635 nm fluorescence (AID 1102); conditions: FGF10 binding, fluorescence 635 nm, higher = more signal
Chain of Fibroblast growth factor 10 (Homo sapiens) (O15520 whole entry, looked up): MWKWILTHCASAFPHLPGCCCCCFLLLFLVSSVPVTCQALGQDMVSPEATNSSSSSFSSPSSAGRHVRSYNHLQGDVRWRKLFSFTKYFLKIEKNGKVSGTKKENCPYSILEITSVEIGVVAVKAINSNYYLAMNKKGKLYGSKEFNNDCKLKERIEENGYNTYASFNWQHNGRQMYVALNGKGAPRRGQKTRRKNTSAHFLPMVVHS

[6] = tested on: glycogen synthase kinase-3 (GSK3A per assay name; protocol says GSK3B); test: GSK3 binders on small-molecule microarrays, primary screen, biochemical, small-molecule microarray, 635 nm fluorescence, GSK3A (AID 1103); conditions: small-molecule microarray binding, fluorescence 635 nm; higher = more signal; also: the record names both GSK3A and GSK3B
[7] = target: Epidermal growth factor receptor (Homo sapiens) (UniProt P00533); test: EGFR binders on small-molecule microarrays, primary screen, biochemical, small-molecule microarray, 635 nm fluorescence (AID 1104); conditions: EGFR binding, higher = more signal;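 also: score merges 667 nm emission intensity with spot signal to noise over triplicate slides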
Chain of Epidermal growth factor receptor (Homo sapiens) (P00533 whole entry, looked up): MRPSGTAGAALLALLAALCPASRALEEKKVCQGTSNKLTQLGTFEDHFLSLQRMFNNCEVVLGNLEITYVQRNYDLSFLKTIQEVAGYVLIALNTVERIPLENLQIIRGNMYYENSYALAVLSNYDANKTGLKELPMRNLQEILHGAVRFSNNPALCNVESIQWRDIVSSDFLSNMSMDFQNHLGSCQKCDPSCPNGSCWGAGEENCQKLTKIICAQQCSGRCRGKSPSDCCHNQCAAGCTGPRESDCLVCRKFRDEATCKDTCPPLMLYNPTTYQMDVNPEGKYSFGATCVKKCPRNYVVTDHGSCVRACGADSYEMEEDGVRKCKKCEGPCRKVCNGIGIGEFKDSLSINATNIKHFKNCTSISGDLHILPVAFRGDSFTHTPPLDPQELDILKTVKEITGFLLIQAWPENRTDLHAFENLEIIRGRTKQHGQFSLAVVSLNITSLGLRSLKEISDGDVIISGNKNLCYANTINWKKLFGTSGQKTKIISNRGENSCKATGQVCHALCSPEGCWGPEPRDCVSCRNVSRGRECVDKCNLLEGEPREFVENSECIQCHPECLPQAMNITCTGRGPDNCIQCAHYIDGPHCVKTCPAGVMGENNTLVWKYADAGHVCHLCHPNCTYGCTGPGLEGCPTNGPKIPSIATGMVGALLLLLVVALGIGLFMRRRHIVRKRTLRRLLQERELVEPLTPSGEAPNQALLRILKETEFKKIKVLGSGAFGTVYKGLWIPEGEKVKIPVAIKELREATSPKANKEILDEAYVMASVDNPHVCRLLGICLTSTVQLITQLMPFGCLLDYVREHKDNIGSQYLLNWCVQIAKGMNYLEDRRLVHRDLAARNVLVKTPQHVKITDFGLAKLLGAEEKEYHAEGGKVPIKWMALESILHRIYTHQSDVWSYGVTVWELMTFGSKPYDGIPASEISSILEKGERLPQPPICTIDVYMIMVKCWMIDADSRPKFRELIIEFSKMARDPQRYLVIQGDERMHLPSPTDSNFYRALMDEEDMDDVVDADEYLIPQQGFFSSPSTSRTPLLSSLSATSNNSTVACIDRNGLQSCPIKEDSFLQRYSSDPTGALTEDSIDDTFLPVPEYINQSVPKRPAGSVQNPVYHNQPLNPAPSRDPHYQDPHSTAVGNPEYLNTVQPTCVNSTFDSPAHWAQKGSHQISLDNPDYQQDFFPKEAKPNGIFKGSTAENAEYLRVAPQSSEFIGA

[8] = target: Follistatin-related protein 3 (Homo sapiens) (UniProt O95633); test: FSTL3 binders on small-molecule microarrays, primary screen, biochemical, small-molecule microarray, 635 nm fluorescence (AID 1105); conditions: FSTL3 binding, higher = more signal;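 also: score merges emission near 667 nm and signal to noise per printed spot across three slides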
Chain of Follistatin-related protein 3 (Homo sapiens) (O95633 whole entry, looked up): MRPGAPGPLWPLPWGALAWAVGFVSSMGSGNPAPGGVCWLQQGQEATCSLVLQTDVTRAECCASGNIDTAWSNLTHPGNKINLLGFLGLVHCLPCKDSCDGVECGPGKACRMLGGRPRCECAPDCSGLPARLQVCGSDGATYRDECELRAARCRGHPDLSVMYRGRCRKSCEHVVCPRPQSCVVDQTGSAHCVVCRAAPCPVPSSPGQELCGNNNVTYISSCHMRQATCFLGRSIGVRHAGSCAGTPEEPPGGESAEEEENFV

[9] = target: Dickkopf-related protein 1 (Homo sapiens) (UniProt O94907); test: DKK1 binders on small-molecule microarrays, primary screen, biochemical, small-molecule microarray, 635 nm fluorescence scan (AID 1106); conditions: DKK1 binding, higher = more signal;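 also: score merges emission near 667 nm with signal to noise over three replicate slides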
Chain of Dickkopf-related protein 1 (Homo sapiens) (O94907 whole entry, looked up): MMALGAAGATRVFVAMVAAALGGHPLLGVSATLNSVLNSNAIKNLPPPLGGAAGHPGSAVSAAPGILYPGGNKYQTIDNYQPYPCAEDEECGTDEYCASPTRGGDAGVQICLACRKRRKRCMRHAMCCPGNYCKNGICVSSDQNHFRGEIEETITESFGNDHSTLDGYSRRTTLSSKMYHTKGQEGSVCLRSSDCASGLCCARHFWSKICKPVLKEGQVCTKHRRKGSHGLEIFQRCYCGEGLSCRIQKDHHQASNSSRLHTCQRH

[10] = tested on: Inhibin beta A chain (activin A); test: INHBA (activin A) binders on microarrays, primary screen, biochemical, small-molecule microarray, 635 nm fluorescence scan (AID 1107); conditions: small-molecule microarray binding, higher = more signal;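 also: mouse activin A protein probed at 4.33 µg/mL on printed slides; score merges bound-protein fluorescence near 667 nm with spot signal-to-noise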
[11] = tested on: Human papillomavirus type 1a protein E7 (residues 44-93); test: HPV1a E7 fragment binders on microarrays, primary screen, biochemical, small-molecule microarray, residues 44-93, 635 nm fluorescence (AID 1108); conditions: small-molecule microarray binding, fluorescence 635 nm; higher = more signal;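 also: E7 fragment applied at 1 µg/mL in TBST for 1 h at 4 C; score combines spot fluorescence with its signal to noise ratio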
[12] = modulators of HCV replicon luciferase signal, primary screen, HCV replication inhibitor project, Huh7 cells, luciferase reporter (AID 1109); conditions: 48 h, higher = more signal;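 also: huh7 hepatoma cells harbouring a luciferase neomycin HCV replicon reporter; luciferase luminescence as measure of HCV replicon replication; test concentration not given here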
[13] = target: Left-right determination factor 2 (Homo sapiens) (UniProt O00292); test: LEFTY2 binders on small-molecule microarrays, primary screen, biochemical, small-molecule microarray, 635 nm fluorescence scan (AID 1110); conditions: LEFTY2 binding, higher = more signal
Chain of Left-right determination factor 2 (Homo sapiens) (O00292 whole entry, looked up): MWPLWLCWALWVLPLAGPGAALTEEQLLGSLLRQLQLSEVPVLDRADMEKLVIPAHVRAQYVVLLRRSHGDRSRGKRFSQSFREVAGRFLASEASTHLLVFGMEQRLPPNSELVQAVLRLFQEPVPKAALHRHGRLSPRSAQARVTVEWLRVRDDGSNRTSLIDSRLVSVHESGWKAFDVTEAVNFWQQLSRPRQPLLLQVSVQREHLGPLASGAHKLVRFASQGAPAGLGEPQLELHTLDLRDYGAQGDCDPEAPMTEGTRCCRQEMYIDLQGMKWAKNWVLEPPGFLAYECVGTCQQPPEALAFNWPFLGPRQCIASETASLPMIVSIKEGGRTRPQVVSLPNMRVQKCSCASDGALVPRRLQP

[14] = target: Calmodulin-1 (Homo sapiens) (UniProt P0DP23); test: CALM1 binders on microarrays, EGTA buffer, profiling panel, biochemical, small-molecule microarray, Cy5-labelled CALM1 (AID 1111); conditions: Cy5-CALM1 binding fluorescence, higher = more signal;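 also: labelled calmodulin applied in Tris saline Tween buffer holding calcium plus EGTA and DTT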
[15] = target: Calmodulin-1 (Homo sapiens) (UniProt P0DP23); test: calcium-bound CALM1 binders on microarrays, profiling panel, artefact control for SMM control-protein annotation, biochemical, small-molecule microarray, Cy5-labelled CALM1, plus calcium (AID 1112); conditions: Cy5-CALM1 binding fluorescence, higher = more signal;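 also: score merges spot fluorescence with signal to noise from triplicate slides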
[16] = small-molecule microarray binders of probe aWnt5a, primary screen, biochemical, biotinylated probe, 635/667 nm fluorescence (AID 1113); conditions: higher = more signal;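 also: score merges 667 nm fluorescence intensity with signal-to-noise per printed feature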
[17] = small-molecule microarray binders of probe aShh, primary screen, biochemical, biotinylated probe, 635/667 nm fluorescence (AID 1114); conditions: higher = more signal;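 also: probe is biotin-labelled aShh protein from a stem cell growth factor screen; measures binding of labelled protein to compounds printed on the slide; score merges feature fluorescence at 667 nm with signal-to-noise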
[18] = small-molecule microarray binders of probe aNog, primary screen, biochemical, biotinylated probe, 635/667 nm fluorescence (AID 1115); conditions: higher = more signal;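 also: probe is biotinylated aNog protein used at 0.15 µg/mL for 1 h at 4 C; z-score combines 667 nm fluorescence of each spot with its signal to noise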
[19] = target: Torsin-1A-interacting protein 1 (Homo sapiens) (UniProt Q5JTV8); test: LAP1 binders from COS7 cell lysate, primary screen, small-molecule microarray, 635/667 nm fluorescence (AID 1116); conditions: COS7-hLAP1 lysate binding, 635 nm fluorescence, higher = more signal
Chain of Torsin-1A-interacting protein 1 (Homo sapiens) (Q5JTV8 whole entry, looked up): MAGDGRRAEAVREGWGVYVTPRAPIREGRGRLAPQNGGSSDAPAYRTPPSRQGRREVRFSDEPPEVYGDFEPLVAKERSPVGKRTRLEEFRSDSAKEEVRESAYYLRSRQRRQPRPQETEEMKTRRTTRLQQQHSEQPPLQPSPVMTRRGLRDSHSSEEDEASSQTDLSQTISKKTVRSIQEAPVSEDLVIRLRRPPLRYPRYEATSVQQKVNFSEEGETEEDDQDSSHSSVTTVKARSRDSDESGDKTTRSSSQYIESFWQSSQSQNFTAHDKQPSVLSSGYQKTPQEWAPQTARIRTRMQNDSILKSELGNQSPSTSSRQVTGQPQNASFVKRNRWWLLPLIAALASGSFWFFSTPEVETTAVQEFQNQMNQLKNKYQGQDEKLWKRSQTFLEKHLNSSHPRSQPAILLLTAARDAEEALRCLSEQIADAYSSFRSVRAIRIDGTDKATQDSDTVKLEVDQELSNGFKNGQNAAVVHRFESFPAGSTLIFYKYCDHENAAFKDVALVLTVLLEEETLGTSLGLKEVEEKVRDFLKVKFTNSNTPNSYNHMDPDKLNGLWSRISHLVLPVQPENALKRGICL

[20] = target: Alpha-bungarotoxin (Bungarus multicinctus) (UniProt P60615); test: alpha-bungarotoxin binders on microarray, profiling panel, artefact control for SMM control protein annotation, biochemical, small-molecule microarray, Alexa647 label, 635/667 nm fluorescence (AID 1117); conditions: alpha-BTX-A647 binding fluorescence, higher = more signal
Chain of Alpha-bungarotoxin (Bungarus multicinctus) (P60615 whole entry, looked up): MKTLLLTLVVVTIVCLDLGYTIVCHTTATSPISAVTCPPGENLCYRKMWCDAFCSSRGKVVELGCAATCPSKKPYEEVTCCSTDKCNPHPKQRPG

Row | SMILES | composite z-score [1] | composite z-score [2] | composite z-score [3] | z-score [4] | composite z-score [5] | composite z-score [6] | composite z-score [7] | composite z-score [8] | composite z-score [9] | composite z-score [10] | composite z-score [11] | z-score [12] | composite z-score [13] | composite z-score [14] | composite z-score [15] | composite z-score [16] | composite z-score [17] | composite z-score [18] | composite z-score [19] | composite z-score [20]
1 | CCCc1cc2c(n1Cc1cc(F)cc(F)c1)C(C)C1CN(C(=O)c3ccccc3)C(C)(C(=O)OC)C21 (stereo not given) | 1.01 | 1.28 | 1.33 | -3.1 (inactive) | 1.21 | 1.07 | 0.0159 | 0.899 | 0.215 | 1.27 | 1.35 | -2.24 | 0.225 | 2.31 | 0.813 | 0.36 | -0.148 | 0.363 | 2.6 | 2.34
2 | CC(C)C(=C=CC[C@H](O)c1ccc(OCCO)cc1)CCO | 1.42 | 0.0229 | 0.0152 | 0.0477 (inactive) | 0.835 | 0.145 | 0.0098 | 0.842 | 0.296 | 0.943 | 1.39 | -0.119 | 0.131 | 0.219 | -0.729 | -0.0107 | 0.163 | 0.508 | 0.828 | 0.663
3 | CN(C)CCCC[C@@H]1NC(=O)[C@@H]2C[C@H](C(=O)NCCCCCCN)[C@H](c3cccc(OCCO)c3)N2C1=O | 0.891 | 0.956 | 0.584 | -0.502 (inactive) | 0.894 | 1.22 | 0.0249 | 0.0587 | 0.603 | 0.6 | 1.29 | 0.484 | 0.45 | 1.23 | 0.827 | -0.0455 | 0.876 | 1.13 | 2.88 | 2.63
4 | COCCOC(=O)N1C(=O)[C@@]2(c3cc(C#CCNC(N)=O)ccc31)[C@H](C(=O)N1CCN(c3ncccn3)CC1)[C@H]1C(=O)O[C@H](c3ccccc3)[C@H](c3ccccc3)N1[C@@H]2c1ccc(OCCO)cc1 | 1.08 | 0.223 | 0.329 | -0.729 (inactive) | 1.01 | -0.0506 | 0.498 | 1.37 | 0.204 | 0.63 | 1.01 | -0.801 | 0.188 | 0.392 | 0.0615 | 0.0031 | -0.315 | 0.196 | 0.0481 | 1.82
5 | COC(=O)[C@@]1(Cc2ccc(F)cc2)[C@H]2c3cc(C(=O)N4CCCC4)n(CCCNc4ncc(C(F)(F)F)cc4Cl)c3C[C@H]2CN1C(=O)c1ccccc1 | 0.913 | 1.43 | 1.05 | -2.38 (inactive) | 0.137 | -0.548 | 0.23 | -0.142 | -0.808 | 1.17 | 1.39 | -1.48 | -0.386 | 1.59 | 0.868 | -0.0107 | 0.831 | 1.37 | 0.679 | 0.493
6 | COc1ccc([Si](C)(C)[C@@H]2[C@@H](CCO)O[C@]3(C(=O)N(Cc4ccc(N(C=O)c5ccccc5)cc4)c4ccccc43)[C@H]2C)cc1 | 0.724 | 0.116 | 0.605 | -1.38 (inactive) | 0.224 | -0.157 | -0.049 | 0.218 | -0.013 | 1.1 | 0.121 | -4.67 | 0.0196 | 1.32 | 0.973 | -0.0203 | 0.385 | 0.286 | 0.419 | 1.62
